Compound activity as filed in PubChem BioAssay.
This is a sample that favours compounds with a hit; in the whole collection about 1.5% have one here.
TcdB GH inh = TcdB glycohydrolase inhibition; 0.24% of 350,000 active; P18177; AID 652162; inhibition, % at 9.99 µM; TcdB glycohydrolase enzymatic assay, plate reader; in the data active = inhibition above about 10%
PrPC TRFRET = reduces human prion protein on the cell surface; cell surface PrPC, TR-FRET read-out; inhibition, % at 13.8 µM; 0.43% of 370,000 active; AID 720596; in the data active = inhibition above about 24%; also: 0% = median of the test wells and 100% = reference compound wells
Vc quorum ag = quorum light induction in luxS cqsA deficient V. cholerae; 0.16% of 350,000 active; V. cholerae BH1578 lux reporter, luminescence, 6 h; activation, % at 18.7 µM; in the data active = activation mostly above about 9.7%, no sharp cut-off
SSB-PriA inh = K. pneumoniae PriA-SSBct interaction inhibition; AlphaScreen SSBct-PriA binding, biotinylated peptide; inhibition, % at 33 µM; 0.6% of 430,000 active; AID 1272365; in the data active = inhibition mostly above about 37%, no sharp cut-off; inactive = mostly below about 20%;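 also: plate controls were negative control peptide for no effect and reference peptide for full effect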
VHR inh abs = blocks human VHR1 dual specificity phosphatase. 0.52% of 290,000 active. inhibition, % at 13.3 µM. recombinant VHR phosphatase, pNPP absorbance; in the data active = inhibition above about 50%
CCHF vOTU inh = blocks the CCHF virus ovarian tumor domain protease | CCHFV vOTU protease, Pep-AMC fluorescence | inhibition, % at 11.5 µM | 0.55% of 370,000 active | AID 651958; in the data active = inhibition above about 30%; also: 0% = vehicle wells with enzyme and 100% = no enzyme wells
Active calls of the source: *; i = inactive; x = not tested or not shown; + = active, no number; ! = not confirmed by another sample.

SMILES | TcdB GH inh | PrPC TRFRET | Vc quorum ag | SSB-PriA inh | VHR inh abs | CCHF vOTU inh
O=C(CSc1nccn1-c1cccc(Cl)c1)N1CCc2ccccc21 | x | x | x | 44* | x | x
NC(=O)c1ccccc1NC(=O)c1ncc(-c2ccc(Cl)cc2)o1 | x | x | x | -4 | x | x
c1ccc(C2=Nc3c(ccc4ccccc34)C(c3ccncc3)=NN2)cc1 | x | -4 | i | 47* | 2 | -14
Cc1cc2ncc(CCCNC(=O)c3ccc(OC(F)(F)F)cc3)cn2n1 | x | x | x | 20 | x | x
O=C(C[C@@H]1CC[C@H]2[C@@H](COC[C@H](O)CN2C(=O)c2ccccn2)O1)NC1CCC1 | 17* | x | x | x | x | x
CCCN1CCCc2cc(CCNS(=O)(=O)c3ccccc3Br)ccc21 | x | x | x | +! | x | x
O=C(Cn1cnc2ccccc21)N1C2C=CCC1CC2 (centres undefined) | x | x | x | -6 | x | x
COc1ccc(C(=O)N(C)C2CCN(C)CC2)cc1S(=O)(=O)Nc1cc(Cl)ccc1Cl | x | x | x | -9 | 52* | x
Cc1ccc(-n2c(Cc3cccs3)nnc2SCC(=O)Nc2ccc3c(c2)OCO3)cc1 | x | x | x | 62* | x | x
COc1ccccc1/C=N/NC(=O)CC(=O)NCc1ccccc1 | 11* | 5 | -1 | x | -6 | 11
C/C(CCc1ccccc1)=N\NC(=S)NCCc1ccccc1 | 2 | -4 | i | x | 50* | -19
O=C(c1cccs1)N1N=C(c2ccc(Br)cc2)CC1c1nc2ccccc2[nH]1 (centres undefined) | x | x | x | -11 | x | x
COc1ccc(NC(=O)CSc2nccn2C)cc1S(N)(=O)=O | 11* | -9 | i | -5 | 10 | -13
O=C(Nc1ccc(Cl)cc1)Nc1ccccc1C(=O)O | 1 | 0 | 0 | -6 | 57* | -5
COc1cccc(N2CCN(c3nc(C)c(C)c(=O)[nH]3)CC2)c1 | -2 | 10 | -1 | -23 | 1 | -7
CCOc1ccccc1NC(=O)CSc1cnnn1-c1ccccc1C(F)(F)F | x | x | x | -21 | x | x
CC(C)S(=O)(=O)c1ccc(CC(=O)N2CCC(c3ccsc3)CC2)cc1 | x | x | x | -18 | x | x
CN1CCN(C(=O)CN(Cc2ccccc2)S(C)(=O)=O)CC1 | x | 3 | 0 | -14 | 10 | -12
CCCc1cc(=O)oc2cc(C)cc(OCc3nn[nH]n3)c12 | x | 7 | -1 | -25 | 18 | -48
S=c1nc(C2CC2)[nH]c2ccccc12 | x | 15 | x | -13 | -13 | 9
CCCC(CCC)=NNc1ccc(S(=O)(=O)Nc2ccccc2OC)cc1[N+](=O)[O-] | x | 2 | -5 | 41* | -7 | -1
O=C(NCc1ccccc1Cl)C1CCN(S(=O)(=O)N2CCCCCC2)CC1 | x | -2 | 0 | -9 | 54* | -8
O=[N+]([O-])c1ccc(NN=C2CC3CC=CC23)c([N+](=O)[O-])c1 (centres undefined) | x | x | x | 52* | x | x
Cc1cc(OCC(=O)OCC(=O)N(C)c2c(N)n(Cc3ccccc3)c(=O)[nH]c2=O)ccc1Cl | 4 | 2 | 0 | -6 | x | -4
O=C(NCc1cccnc1)c1sc2cc(Cl)ccc2c1Cl | x | 11 | 0 | 0 | 50* | -1
SMILES | TcdB GH inh | PrPC TRFRET | Vc quorum ag | SSB-PriA inh | VHR inh abs | CCHF vOTU inh
CCCCOCCCn1c(NS(=O)(=O)c2ccc([N+](=O)[O-])cc2)c(S(=O)(=O)c2ccc(C)cc2)c2nc3ccccc3nc21 | x | x | x | 49 | x | x
COc1cccc(NC(=O)CCC2CCN(Cc3nccs3)CC2)c1 | 1 | 0 | x | -4 | 52* | 8
CC1=C(C(N)=O)C(c2ccccc2)n2nc(-c3ccncc3)nc2N1 (centres undefined) | x | -4 | -2 | -14 | 24 | -6
O=S(=O)(Nc1cccc2ccccc12)c1cccs1 | 2 | -1 | i | 9 | -9 | 7
CC1CN=C(Nc2cccc(S(=O)(=O)N(C)C)c2)S1 (centres undefined) | 14* | -3 | 1 | -9 | -6 | 7
Cc1ccc([N+](=O)[O-])cc1NC(=O)CC1Sc2ccccc2NC1=O (centres undefined) | x | x | x | -11 | x | x
O=C(NCCC(O)c1cccs1)c1cnccn1 (centres undefined) | x | x | x | 3 | x | x
O=C(NCCc1c[nH]c2ccccc12)C(=O)Nc1nc2ccccc2s1 | x | x | x | -10 | x | x
COc1ccc(C(=O)Nc2cc(Cl)ccc2C(=O)O)cc1 | 29* | 7 | 0 | 4 | -8 | 2
Cc1ccc(C2=NS(=O)(=O)N(C)C(C(=O)NCc3cccs3)=C2)cc1 | 19* | -6 | 0 | -4 | 17 | 7
COC(=O)NCC1(c2ccsc2)CCCC1 | x | x | x | -15 | x | x
Cn1c(C(F)(F)F)nn(CCNC(=O)c2nc3ccccc3s2)c1=O | x | x | x | 5 | x | x
